In the OligoGym collection:

Biological target: CLEC9A
Assay: pooled miR-30 sensor sort-seq; sequence = guide strand
Details: shRNA
Further: reference of the scale not given here.

**Q.** How did the sensor-assay potency score (higher = more potent) turn out when TTTTCTTGCTGCTGCATCGCAA was run?
**A.** The sensor-assay potency score (higher = more potent) was -0.454.

**Q.** For TAGCTGACTGGGATCTCTCTGC, which sensor-assay potency score (higher = more potent) is on record?
**A.** The sensor-assay potency score (higher = more potent) was -0.395.

**Q.** TTAAACAATTCTCTTGACTGGT was tested. Which sensor-assay potency score (higher = more potent) did it give?
**A.** Its sensor-assay potency score (higher = more potent) is -0.125.

**Q.** TTGGATGAGTTTTTCTTGCTGC was tested. Which sensor-assay potency score (higher = more potent) did it give?
**A.** The sensor-assay potency score (higher = more potent) was 0.744.

**Q.** Which sensor-assay potency score (higher = more potent) does the source give for TAAACAATTCTCTTGACTGGTG here?
**A.** Its sensor-assay potency score (higher = more potent) is -0.135.

**Q.** Which sensor-assay potency score (higher = more potent) does the source give for TTGGAAGACAGACATTTCTGGT here?
**A.** The sensor-assay potency score (higher = more potent) was -0.439.

**Q.** TCACAAGACAGCATGCTCCTGA was tested. Which sensor-assay potency score (higher = more potent) did it give?
**A.** Its sensor-assay potency score (higher = more potent) is 0.87.

Biological target: CLN3
Assay: as above
Details: shRNA

**Q.** For TCAAATCGTGATGAGCTGTTGT, which sensor-assay potency score (higher = more potent) is on record?
**A.** Its sensor-assay potency score (higher = more potent) is 0.182.

**Q.** Which sensor-assay potency score (higher = more potent) does the source give for ATCGTGATGAGCTGTTGTGGGG here?
**A.** The sensor-assay potency score (higher = more potent) was -0.665.

**Q.** How did the sensor-assay potency score (higher = more potent) turn out when AAATCGTGATGAGCTGTTGTGG was run?
**A.** Its sensor-assay potency score (higher = more potent) is -0.817.

**Q.** How did the sensor-assay potency score (higher = more potent) turn out when AATCCCACTGACGAGAACCCGG was run?
**A.** The sensor-assay potency score (higher = more potent) was -0.766.

**Q.** How did the sensor-assay potency score (higher = more potent) turn out when TTGCAGTCAAATCGTGATGAGC was run?
**A.** Its sensor-assay potency score (higher = more potent) is -1.19.

**Q.** How did the sensor-assay potency score (higher = more potent) turn out when TTGTGGCTAAGGATGTCGTGGG was run?
**A.** The sensor-assay potency score (higher = more potent) was -0.303.

**Q.** How did the sensor-assay potency score (higher = more potent) turn out when AATCGTGATGAGCTGTTGTGGG was run?
**A.** Its sensor-assay potency score (higher = more potent) is -0.0059.

**Q.** For TCGTGATGAGCTGTTGTGGGGG, which sensor-assay potency score (higher = more potent) is on record?
**A.** Its sensor-assay potency score (higher = more potent) is -0.528.

**Q.** With AAGACCACACCACACAGGCTGG as the sequence, how does the sensor-assay potency score (higher = more potent) read?
**A.** The sensor-assay potency score (higher = more potent) was -1.35.

**Q.** With TGGTACAGCATCTGGTACCAGC as the sequence, how does the sensor-assay potency score (higher = more potent) read?
**A.** Its sensor-assay potency score (higher = more potent) is -1.94.

**Q.** AACACTGTCCACCTTTCCCGAA was tested. Which sensor-assay potency score (higher = more potent) did it give?
**A.** Its sensor-assay potency score (higher = more potent) is -1.44.

**Q.** How did the sensor-assay potency score (higher = more potent) turn out when TAGAGACAGAGTTGCAGTCAAA was run?
**A.** The sensor-assay potency score (higher = more potent) was -1.26.

**Q.** TGAGCAACAAGAAATAGCTGGC was tested. Which sensor-assay potency score (higher = more potent) did it give?
**A.** The sensor-assay potency score (higher = more potent) was 0.625.

**Q.** With GTGAGCAACAAGAAATAGCTGG as the sequence, how does the sensor-assay potency score (higher = more potent) read?
**A.** Its sensor-assay potency score (higher = more potent) is -0.754.

**Q.** For TCTGCCAGCAGGAACACCAGGT, which sensor-assay potency score (higher = more potent) is on record?
**A.** Its sensor-assay potency score (higher = more potent) is 0.0628.

**Q.** How did the sensor-assay potency score (higher = more potent) turn out when TGGTCCAACAGAGGGAGCCGGG was run?
**A.** The sensor-assay potency score (higher = more potent) was -1.78.

**Q.** With TACAGCATCTGGTACCAGCGGT as the sequence, how does the sensor-assay potency score (higher = more potent) read?
**A.** The sensor-assay potency score (higher = more potent) was -0.527.

**Q.** Which sensor-assay potency score (higher = more potent) does the source give for TTTCCCGATGTCCTCTTGTGGC here?
**A.** The sensor-assay potency score (higher = more potent) was -1.44.

**Q.** How did the sensor-assay potency score (higher = more potent) turn out when TTGTGGAAGGTGTTCACGTAGG was run?
**A.** Its sensor-assay potency score (higher = more potent) is -0.371.

**Q.** With AAGTAAACTACGACCAAGGGAA as the sequence, how does the sensor-assay potency score (higher = more potent) read?
**A.** The sensor-assay potency score (higher = more potent) was -0.0602.

**Q.** With CAGAGTTGCAGTCAAATCGTGA as the sequence, how does the sensor-assay potency score (higher = more potent) read?
**A.** Its sensor-assay potency score (higher = more potent) is -1.16.

**Q.** How did the sensor-assay potency score (higher = more potent) turn out when TGACTCAGGGAAGTGTTCCAGA was run?
**A.** The sensor-assay potency score (higher = more potent) was -0.693.

**Q.** With AACAATTTGATGACGAGTGTGG as the sequence, how does the sensor-assay potency score (higher = more potent) read?
**A.** The sensor-assay potency score (higher = more potent) was 0.272.

**Q.** With TTGAACACTGTCCACCTTTCCC as the sequence, how does the sensor-assay potency score (higher = more potent) read?
**A.** Its sensor-assay potency score (higher = more potent) is -0.845.

Biological target: CLN5
Assay: as above
Details: shRNA

**Q.** With TTTCTATGTTCTTGAACTCTGC as the sequence, how does the sensor-assay potency score (higher = more potent) read?
**A.** Its sensor-assay potency score (higher = more potent) is -0.7.

**Q.** TAATATGCAGCAATTCTGCTGA was tested. Which sensor-assay potency score (higher = more potent) did it give?
**A.** The sensor-assay potency score (higher = more potent) was 0.18.

**Q.** With TAGTTGGTTTCTATGTTCTTGA as the sequence, how does the sensor-assay potency score (higher = more potent) read?
**A.** The sensor-assay potency score (higher = more potent) was -0.69.

**Q.** Which sensor-assay potency score (higher = more potent) does the source give for TGTTTGTGCACAATCACTGCAT here?
**A.** The sensor-assay potency score (higher = more potent) was 0.594.

**Q.** Which sensor-assay potency score (higher = more potent) does the source give for TTATAAAACAAATAGAACTGTT here?
**A.** The sensor-assay potency score (higher = more potent) was -0.281.

**Q.** With TTGCCAGTTAATGTACTTCTGA as the sequence, how does the sensor-assay potency score (higher = more potent) read?
**A.** Its sensor-assay potency score (higher = more potent) is -0.714.

**Q.** With TAGCTTGACAATAAGGATCAGG as the sequence, how does the sensor-assay potency score (higher = more potent) read?
**A.** Its sensor-assay potency score (higher = more potent) is -0.401.

**Q.** Which sensor-assay potency score (higher = more potent) does the source give for TGTTCTTGAACTCTGCTCCAAA here?
**A.** Its sensor-assay potency score (higher = more potent) is -0.828.

**Q.** With TCTATGTTCTTGAACTCTGCTC as the sequence, how does the sensor-assay potency score (higher = more potent) read?
**A.** The sensor-assay potency score (higher = more potent) was 0.0222.
